# Test results taken from PubChem BioAssay (Tox21).
# A number with no mark means an inactive call. Inconclusive results are not listed. Where a call stands in place of a potency, no number is given. The source made the active and inactive calls. Unless noted, calls come from the whole dose curve.
# How the values were obtained:
# [1] = Nuclear factor erythroid 2-related factor 2/antioxidant responsive element (Nrf2/ARE) small molecule agonists: qHTS cell viability counter screen in human keratinocytes (AID 1919968; active = well fitted curve in the direction sought with a large enough effect in the repeat runs; an effect the other way counts as inactive or inconclusive; note: nearly all actives have a fitted effect of over 55% in size)
# How it was run: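 After a 5 h attachment period, ARE-reporter keratinocytes were dosed with compounds in DMSO and then cultured 23 h at 37 C. Cell viability came from CellTiter-Fluor signal read after a further 1 h.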
# [2] = Nuclear factor erythroid 2-related factor 2/antioxidant responsive element (Nrf2/ARE) small molecule agonists: luciferase reporter gene qHTS assay in human keratinocytes (AID 1919969); note: nearly all actives have a fitted effect of over 35% in size
# [3] = biological target: Gonadotropin-releasing hormone receptor (Homo sapiens) (UniProt P30968); assay: Human gonadotropin-releasing hormone receptor (GnRHR) small molecule agonists, calcium flux assay in GnRHR-HEK293 cells (AID 1920063); note: nearly all actives have a fitted effect of over 35% in size
# Chain of Gonadotropin-releasing hormone receptor (Homo sapiens) (P30968 whole entry, looked up): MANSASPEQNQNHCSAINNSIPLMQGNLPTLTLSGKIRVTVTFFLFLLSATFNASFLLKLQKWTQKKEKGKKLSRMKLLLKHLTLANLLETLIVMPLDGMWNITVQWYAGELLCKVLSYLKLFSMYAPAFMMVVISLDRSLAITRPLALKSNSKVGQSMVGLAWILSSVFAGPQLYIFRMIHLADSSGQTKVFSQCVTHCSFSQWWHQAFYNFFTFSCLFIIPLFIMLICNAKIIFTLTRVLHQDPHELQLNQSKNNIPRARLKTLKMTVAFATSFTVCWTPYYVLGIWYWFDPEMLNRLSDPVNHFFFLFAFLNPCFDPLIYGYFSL
# How it was run: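 We seeded human GnRHR-expressing HEK293 cells for 18 hours, loaded them with calcium dye for an hour at 37 C, added test compounds, and recorded fluorescence intensity kinetically for three minutes.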
# [4] = biological target: KiSS-1 receptor (Homo sapiens) (UniProt Q969F8); assay: Human kisspeptin (KISS1R) small molecule agonists, calcium flux assay in KISS1R-HEK293 cells (AID 1920064; active = well fitted curve in the direction sought with a large enough effect in the repeat runs; an effect the other way counts as inactive or inconclusive)
# Chain of KiSS-1 receptor (Homo sapiens) (Q969F8 whole entry, looked up): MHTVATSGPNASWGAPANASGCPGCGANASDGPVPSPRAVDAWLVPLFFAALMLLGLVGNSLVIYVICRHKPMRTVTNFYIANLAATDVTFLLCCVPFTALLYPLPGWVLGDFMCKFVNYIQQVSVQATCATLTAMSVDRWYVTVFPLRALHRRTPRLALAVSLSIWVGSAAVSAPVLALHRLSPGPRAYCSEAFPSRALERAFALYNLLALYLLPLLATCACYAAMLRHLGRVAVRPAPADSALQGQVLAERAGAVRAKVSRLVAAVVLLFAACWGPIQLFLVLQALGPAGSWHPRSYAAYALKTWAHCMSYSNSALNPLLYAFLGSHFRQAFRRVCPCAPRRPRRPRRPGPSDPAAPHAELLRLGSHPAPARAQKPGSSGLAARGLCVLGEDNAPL
# How it was run: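 Kinetic calcium assay, 1 s sampling over 3 min at Ex/Em 480/540, in HEK293 cells engineered with human KISS1R; compounds delivered in DMSO after 1 h dye loading.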
# [5] = G protein-coupled receptor (GPCR) small molecule agonists, calcium flux assay: HEK293 wild type cell line counter screen (AID 1920065)
# How it was run: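 Calcium-sensitive dye, loaded 1 h at 37 C into cells cultured 18 h, reports compound-evoked calcium release as fluorescence (Ex/Em 480/540), measured over 3 min. Agonist mode; 15-point titrations, triplicate.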
# [6] = p53 small molecule agonists, cell-based qHTS assay with human liver microsomes (AID 1963577);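 note: p53 response element beta-lactamase reporter cells with liver microsomes plus NADPH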
# How it was run: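 With metabolic activation: human liver microsomes (0.5 mg/mL final) plus NADPH (0.5 mg/mL final) added alongside compounds to p53RE-bla cells; 16 h 37 C exposure; beta-lactamase read by LiveBLAzer fluorescence.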
# [7] = p53 small molecule agonists, cell-based qHTS assay with rat liver microsomes (AID 1963578)
# How it was run: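 Metabolic activation by rat liver microsomes and NADPH, each 0.5 mg/mL final, added right after compounds to p53RE-bla reporter cells (4,000/well, plated 5 h earlier). 16 h at 37 C, then LiveBLAzer substrate for 2 h at room temperature in the dark; fluorescence read-out.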
# [8] = p53 small molecule agonists, cell-based qHTS assay with human liver microsomes: qHTS cell viability counter screen (AID 1963579); note: nearly all actives have a fitted effect of over 45% in size
# How it was run: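 Metabolic activation used human liver microsomes and NADPH, both 0.5 mg/mL final, over 16 hours at 37 C on p53RE-bla cells (4,000/well). Cytotoxicity measured by CellTiter-Glo luminescence, 30 min at room temperature.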
# [9] = p53 small molecule agonists, cell-based qHTS assay with rat liver microsomes: qHTS cell viability counter screen (AID 1963580); note: nearly all actives have a fitted effect of over 45% in size; note: potency is the fitted concentration of half-maximal effect
# How it was run: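 In HCT-116 cells carrying a p53 response element-bla reporter, compounds were metabolically activated in situ by rat liver microsomes with NADPH over 16 h. Cell ATP content then served as the cytotoxicity measure.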
# [10] = p53 small molecule agonists, cell-based qHTS assay (AID 1963582; active = well fitted activation curve with a large enough effect in the signal ratio in the repeat runs, not every such curve was filed as active; the % refers to the signal ratio)
# How it was run: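 In this cell-based concentration-response screen, a p53 response element drives beta-lactamase; cells received DMSO-borne compounds after 5 h culture and were incubated a further 16 h before FRET substrate development.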
# [11] = biological target: 5-hydroxytryptamine receptor 2A (Homo sapiens) (UniProt P28223); assay: 5-hydroxytryptamine receptor 2A (HTR2A) small molecule antagonists, cell-based qHTS assay (AID 1963586); note: nearly all actives have a fitted effect of over 45% in size
# Chain of 5-hydroxytryptamine receptor 2A (Homo sapiens) (P28223 whole entry, looked up): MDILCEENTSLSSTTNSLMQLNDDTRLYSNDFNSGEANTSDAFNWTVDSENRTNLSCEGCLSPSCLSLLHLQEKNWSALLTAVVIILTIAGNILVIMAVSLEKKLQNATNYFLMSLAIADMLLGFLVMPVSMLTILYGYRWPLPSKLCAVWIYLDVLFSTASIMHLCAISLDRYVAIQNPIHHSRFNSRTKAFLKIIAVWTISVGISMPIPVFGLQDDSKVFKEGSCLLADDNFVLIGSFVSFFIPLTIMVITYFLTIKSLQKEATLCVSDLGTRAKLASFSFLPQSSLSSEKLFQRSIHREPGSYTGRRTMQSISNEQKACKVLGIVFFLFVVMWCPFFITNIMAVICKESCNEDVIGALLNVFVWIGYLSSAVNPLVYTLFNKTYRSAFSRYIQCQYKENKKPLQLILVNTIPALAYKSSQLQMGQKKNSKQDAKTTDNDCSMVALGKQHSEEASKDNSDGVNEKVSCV
# How it was run: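 Antagonist-mode intracellular calcium assay: DOI (4 nM) added after 5 min compound pre-incubation at room temperature to dye-loaded HTR2A-CHO cells. Fluorescence followed for 3 min, sampled every second.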
# [12] = biological target: 5-hydroxytryptamine receptor 2A (Homo sapiens) (UniProt P28223); assay: 5-hydroxytryptamine receptor 2A (HTR2A) small molecule agonists, cell-based qHTS assay (AID 1963587); note: nearly all actives have a fitted effect of over 30% in size
# How it was run: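 HTR2A-CHO cells, plated 18 h at 37 C/5% CO2, dye-loaded 1 h at 37 C; compounds in DMSO added by pin tool (agonist mode). Intracellular calcium flux read as kinetic fluorescence on FDSS over 2 min at 1 s intervals.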
# [13] = biological target: Muscarinic acetylcholine receptor M1 (Homo sapiens) (UniProt P11229); assay: Cholinergic receptor muscarinic 1 (CHRM1) small molecule antagonists, cell-based qHTS assay (AID 1963588); note: nearly all actives have a fitted effect of over 40% in size
# Chain of Muscarinic acetylcholine receptor M1 (Homo sapiens) (P11229 whole entry, looked up): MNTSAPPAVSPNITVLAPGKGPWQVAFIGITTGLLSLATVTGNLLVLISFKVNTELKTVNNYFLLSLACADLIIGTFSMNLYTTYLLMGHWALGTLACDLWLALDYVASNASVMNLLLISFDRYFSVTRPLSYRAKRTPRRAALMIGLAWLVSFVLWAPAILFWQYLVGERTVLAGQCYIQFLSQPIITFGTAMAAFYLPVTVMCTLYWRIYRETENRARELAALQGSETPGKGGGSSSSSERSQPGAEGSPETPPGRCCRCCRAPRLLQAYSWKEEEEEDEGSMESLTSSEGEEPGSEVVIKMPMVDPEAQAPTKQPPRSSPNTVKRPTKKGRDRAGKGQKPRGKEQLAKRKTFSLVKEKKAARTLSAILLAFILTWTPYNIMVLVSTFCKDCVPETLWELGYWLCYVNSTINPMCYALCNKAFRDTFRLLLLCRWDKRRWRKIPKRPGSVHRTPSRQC
# How it was run: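 CHRM1-CHO calcium-flux assay, antagonist mode. Cells were seeded 18 h, dye-loaded 1 h at 37 C and given compound for 5 min at RT, then acetylcholine was added at 50nM. FDSS fluorescence was read 3 min; 15 concentrations, three runs.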
# [14] = biological target: Muscarinic acetylcholine receptor M1 (Homo sapiens) (UniProt P11229); assay: Cholinergic receptor muscarinic 1 (CHRM1) small molecule agonists, cell-based qHTS assay (AID 1963589); note: nearly all actives have a fitted effect of over 35% in size
# How it was run: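 Measures agonist-induced intracellular calcium rise. Stable human CHRM1 CHO line, 1 h dye load at 37 C, compounds from DMSO, kinetic fluorescence read.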
# [15] = cAMP Responsive Elements (CRE) small molecule agonists, cell-based qHTS assay (AID 1963590)
# How it was run: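 A CRE-responsive beta-lactamase reporter in HEK 293T cells was used. Treatment ran 3 h at 37 C; detection used LiveBLAzer B/G FRET substrate for 2 h at room temperature.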
# [16] = cAMP Responsive Elements (CRE) small molecule antagonists, cell-based qHTS assay (AID 1963591; active = well fitted inhibition curve with a large enough effect in the signal ratio in the repeat runs, not every such curve was filed as active; the % refers to the signal ratio)
# How it was run: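 HEK293T cells carrying a CRE-driven beta-lactamase reporter receive compound and NKH477 (0.25 uM final) for 3 h. Fluorescence from LiveBLAzer B/G FRET substrate is read after 2 h at room temperature.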
# [17] = biological target: Beta-2 adrenergic receptor (Homo sapiens) (UniProt P07550); assay: Adrenergic beta2 receptor (ADRB2) small molecule antagonists, cell-based qHTS assay (AID 1963592); note: series mostly up to about 92 µM; nearly all actives have a fitted effect of over 50% in size
# Chain of Beta-2 adrenergic receptor (Homo sapiens) (P07550 whole entry, looked up): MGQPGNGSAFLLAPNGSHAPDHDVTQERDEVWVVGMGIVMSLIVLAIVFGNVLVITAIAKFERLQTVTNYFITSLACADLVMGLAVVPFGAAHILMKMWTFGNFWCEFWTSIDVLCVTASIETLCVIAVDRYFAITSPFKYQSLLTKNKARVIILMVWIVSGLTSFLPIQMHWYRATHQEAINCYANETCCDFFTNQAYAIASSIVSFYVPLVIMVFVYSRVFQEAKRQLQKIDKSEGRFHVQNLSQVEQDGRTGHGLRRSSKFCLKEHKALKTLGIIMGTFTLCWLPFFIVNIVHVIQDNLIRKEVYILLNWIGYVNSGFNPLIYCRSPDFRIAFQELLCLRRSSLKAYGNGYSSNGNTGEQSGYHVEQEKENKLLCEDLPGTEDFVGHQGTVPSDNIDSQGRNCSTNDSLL
# How it was run: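 Cells (CHO, stable ADRB2 overexpression) incubated 18-20hr at 37C; compounds added from DMSO; agonist mix (1nM isoproterenol, 100uM IBMX, 25uM Ro-20-1724) added; 0.5hr RT; d2-cAMP and anti-cAMP-cryptate added; 1hr RT; 665/615 nm read.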
# [18] = biological target: D(2) dopamine receptor (Homo sapiens) (UniProt P14416); assay: Dopamine D2 receptor (DRD2) small molecule agonists, cell-based qHTS assay (AID 1963594); note: nearly all actives have a fitted effect of over 35% in size
# Chain of D(2) dopamine receptor (Homo sapiens) (P14416 whole entry, looked up): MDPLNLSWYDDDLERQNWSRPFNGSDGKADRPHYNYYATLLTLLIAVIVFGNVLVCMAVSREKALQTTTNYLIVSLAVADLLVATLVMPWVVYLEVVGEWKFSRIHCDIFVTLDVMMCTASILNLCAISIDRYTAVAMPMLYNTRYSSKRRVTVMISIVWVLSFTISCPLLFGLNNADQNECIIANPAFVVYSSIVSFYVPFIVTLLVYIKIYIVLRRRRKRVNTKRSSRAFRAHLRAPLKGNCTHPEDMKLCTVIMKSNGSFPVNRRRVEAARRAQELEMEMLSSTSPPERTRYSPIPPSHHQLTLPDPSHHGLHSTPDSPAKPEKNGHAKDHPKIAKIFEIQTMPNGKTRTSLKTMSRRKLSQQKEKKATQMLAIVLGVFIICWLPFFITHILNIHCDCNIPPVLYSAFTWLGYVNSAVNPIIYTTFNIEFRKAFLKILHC
# How it was run: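 HEK293 cells stably expressing DRD2 were cultured 24 h at 37 C, then given Ro20-1724 (0.1 mM final) and compounds for 10 min at room temperature. NKH477 (200nM) was then added for 30 min. cAMP was read by HTRF.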
# [19] = biological target: D(2) dopamine receptor (Homo sapiens) (UniProt P14416); assay: Dopamine D2 receptor (DRD2) small molecule antagonists, cell-based qHTS assay (AID 1963595; active = well fitted inhibition curve with a large enough effect in the signal ratio in the repeat runs, with a control signal flat; the % refers to the signal ratio)
# How it was run: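 HEK293 cells stably expressing DRD2 were preincubated with 0.1 mM Ro20-1724, then with compound for 10 min at room temperature. Cells were stimulated with 200 nM NKH477 plus 12 nM quinpirole for 30 min, and cAMP was read by HTRF.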
SMILES,Potency [1],Potency [2],Potency [3],outcome [4],outcome [5],Potency [6],Potency [7],Potency [8],Potency [9],Potency [10],Potency [11],Potency [12],Potency [13],Potency [14],Potency [15],Potency [16],Potency [17],Potency [18],Potency [19]
CC1(C)C(=O)N(CO)C(=O)N1CO,inactive,inactive,inactive,inactive,inactive,inactive,inactive,inactive,inactive,inactive,inactive,inactive,inactive,inactive,inactive,inactive,inactive,inactive,inactive
C=C(C)C1CCC(C)CC1O (stereo unspecified),inactive,inactive,inactive,inactive,inactive,inactive,inactive,inactive,1.62 µM (active),inactive,inactive,inactive,inactive,inactive,,inactive,inactive,inactive,inactive
C/C=C(\C)C(=O)OCCC(C)CCC=C(C)C (stereo unspecified),inactive,inactive,inactive,inactive,inactive,inactive,inactive,inactive,inactive,inactive,inactive,inactive,inactive,inactive,,inactive,inactive,,inactive
CCNC(=O)C1CC(C)CCC1C(C)C (stereo unspecified),inactive,inactive,inactive,inactive,inactive,inactive,inactive,inactive,inactive,inactive,inactive,inactive,inactive,inactive,inactive,,inactive,inactive,inactive
O=C(OOC(=O)c1ccccc1)c1ccccc1,inactive,inactive,inactive,inactive,inactive,inactive,inactive,inactive,inactive,inactive,inactive,inactive,inactive,inactive,inactive,inactive,inactive,inactive,inactive
O=C(O)CCCc1c[nH]c2ccccc12,inactive,inactive,inactive,inactive,inactive,inactive,inactive,inactive,inactive,inactive,inactive,inactive,inactive,inactive,,,inactive,inactive,inactive
CC(C)OC(=O)C(C(=O)OC(C)C)=C1SC=CS1,inactive,inactive,inactive,inactive,inactive,inactive,inactive,inactive,inactive,inactive,inactive,inactive,inactive,inactive,inactive,,inactive,inactive,inactive
